About 3,300 (8.5%) of roughly 39,000 compounds were called active. For the sample, actives were picked, then their nearest neighbours and some compounds at random.
Test system: HepG2
Experiment: cytotoxicity call (relative viability < 0.9)
Details: 10 µM

SMILES | cytotoxicity call
C[C@H]1CN([C@@H](C)CO)S(=O)(=O)c2ccc(C#CCN(C)C)cc2O[C@H]1CN(C)S(=O)(=O)c1cccc(F)c1 | inactive
COc1ccc(S(=O)(=O)N(C)C[C@@H]2Oc3ccc(NC(=O)Cc4ccccc4)cc3CC(=O)N([C@H](C)CO)C[C@H]2C)cc1 | inactive
COc1ccc(S(=O)(=O)N(C)C[C@@H]2OCCCC[C@@H](C)Oc3ccc(NC(=O)NC4CCCCC4)cc3C(=O)N([C@H](C)CO)C[C@H]2C)cc1 | active
Cc1ccc(S(=O)(=O)Nc2ccc3c(c2)C(=O)N([C@H](C)CO)C[C@@H](C)[C@H](CN(C)Cc2ccc(C(F)(F)F)cc2)O3)cc1 | active
CCS(=O)(=O)Nc1ccc2c(c1)C(=O)N(C)C[C@H](OC)[C@@H](C)CN(C(=O)c1ccc3c(c1)OCO3)[C@@H](C)CO2 | inactive
C[C@H](CO)N1C[C@H](C)[C@H](CN(C)C(=O)Nc2ccc3c(c2)OCO3)Oc2ccc(NS(=O)(=O)c3cn(C)cn3)cc2CC1=O | inactive
COc1ccc(NC(=O)N2C[C@@H](O)COC[C@H]3O[C@H](CC(=O)NC4Cc5ccccc5C4)CC[C@@H]32)cc1 | inactive
COc1ccc(CN(C)C[C@H]2OCCCC[C@H](C)Oc3ccc(NC(=O)Nc4ccc5c(c4)OCO5)cc3C(=O)N([C@H](C)CO)C[C@@H]2C)cc1 | inactive
COc1cc(OC)c(S(=O)(=O)N(C)Cc2ccccc2)cc1S(=O)(=O)N(C)Cc1ccccc1 | inactive
Cc1cc(C(=O)Nc2cccc3c2O[C@@H](CN(C)S(=O)(=O)c2ccc(F)cc2)[C@@H](C)CN([C@H](C)CO)C3=O)n(C)n1 | inactive
C[C@H](CO)N1C[C@H](C)[C@@H](CN(C)Cc2ccc(Cl)c(Cl)c2)Oc2ccc(NC(=O)Cc3cn(C)c4ccccc34)cc2C1=O | inactive
C[C@H](CO)N1C[C@H](C)[C@H](CN(C)S(=O)(=O)c2ccccc2)Oc2ccc(NC(=O)c3ccncc3)cc2C1=O | inactive
C[C@H]1CN([C@@H](C)CO)C(=O)c2cc(Br)cnc2O[C@@H]1CN(C)S(=O)(=O)c1ccccc1 | inactive
C[C@@H]1CCCCO[C@H](CN(C)C(=O)Nc2ccccc2)[C@H](C)CN([C@H](C)CO)C(=O)c2cc(NC(=O)c3ccncc3)ccc2O1 | inactive
C[C@@H]1CCCCO[C@H](CN(C)Cc2ccc(C(F)(F)F)cc2)[C@H](C)CN([C@@H](C)CO)C(=O)c2cc(NS(=O)(=O)c3cccs3)ccc2O1 | active
C[C@@H]1CN([C@@H](C)CO)C(=O)c2cc(NC(=O)c3ccccc3)ccc2O[C@@H](C)CCCCO[C@@H]1CN(C)S(=O)(=O)c1cccs1 | inactive
CC(C)NC(=O)N[C@@H]1CC[C@@H](CCN)O[C@@H]1CO | inactive
Cc1noc(C)c1S(=O)(=O)N(C)C[C@@H]1OCCCC[C@H](C)Oc2ccc(NS(C)(=O)=O)cc2C(=O)N([C@@H](C)CO)C[C@H]1C | inactive
C[C@@H]1CCCCO[C@@H](CN(C)C(=O)CCC(F)(F)F)[C@@H](C)CN([C@@H](C)CO)C(=O)c2cc(NS(=O)(=O)c3ccc(Cl)cc3)ccc2O1 | inactive
COc1ccc(S(=O)(=O)Nc2ccc3c(c2)C(=O)N([C@H](C)CO)C[C@H](C)[C@H](CN(C)C(=O)CCC(F)(F)F)OCCCC[C@@H](C)O3)cc1 | inactive
O=C(C[C@H]1C=C[C@@H](NC(=O)c2ccc(F)cc2)[C@@H](CO)O1)NCc1ccncn1 | inactive

SMILES | cytotoxicity call
NCC(=O)Nc1ccc(Br)cc1 | inactive
C[C@@H]1CN([C@@H](C)CO)C(=O)c2cc(NC(=O)CCN3CCOCC3)ccc2O[C@H]1CN(C)Cc1ccc2c(c1)OCO2 | inactive
COc1ccc(S(=O)(=O)N(C)C[C@@H]2Oc3ccc(NS(=O)(=O)c4cn(C)cn4)cc3C(=O)N([C@H](C)CO)C[C@@H]2C)cc1 | inactive
Cc1ccc(S(=O)(=O)N(C)C[C@H]2Oc3cc(C#Cc4ccccc4)ccc3S(=O)(=O)N([C@@H](C)CO)C[C@H]2C)cc1 | inactive
C[C@@H]1O[C@@H](Oc2c(-c3cc(O)c(O)c(O)c3)oc3cc(O)cc(O)c3c2=O)[C@H](O)[C@H](O)[C@H]1O | inactive
CN(C)Cc1cn(CC[C@@H]2CC[C@@H](NC(=O)Cc3cccnc3)[C@@H](CO)O2)nn1 | inactive
C[C@H](CO)N1C[C@H](C)[C@H](CN(C)C(=O)Nc2ccc3c(c2)OCO3)Oc2cc(C#Cc3cccnc3)ccc2S1(=O)=O | inactive
O=C1O[C@H](c2ccccc2)[C@H](c2ccccc2)N2[C@H]1[C@@H](C(=O)O)[C@]1(C(=O)Nc3ccc(C#CC4=CCCCC4)cc31)[C@H]2c1ccccc1OCCO | active
C[C@H]1CN([C@@H](C)CO)C(=O)c2cc(NC(=O)Nc3cccc4ccccc34)ccc2O[C@H]1CN(C)Cc1ccc(-c2ccccc2)cc1 | inactive
C[C@H](CO)N1C[C@H](C)[C@H](CN(C)C(=O)Nc2ccccc2)Oc2ccc(NC(=O)C3CC3)cc2CC1=O | inactive
COc1ccc(OCCC(=O)NN)cc1 | inactive
C[C@@H]1CCCCO[C@H](CN(C)C(=O)Nc2cccc3ccccc23)[C@H](C)CN([C@H](C)CO)C(=O)c2cc(NS(=O)(=O)c3ccc(F)cc3)ccc2O1 | active
Cc1ccc(S(=O)(=O)N2C[C@H](O)COC[C@@H]3O[C@@H](CC(=O)NCc4ccc(Cl)c(Cl)c4)CC[C@H]32)cc1 | inactive
C[C@@H]1CCCCO[C@@H](CN(C)Cc2ccc(Cl)c(Cl)c2)[C@H](C)CN([C@@H](C)CO)C(=O)c2cc(NC(=O)c3ccccc3)ccc2O1 | active
C[C@@H]1CCCCO[C@@H](CN(C)Cc2ccc3c(c2)OCO3)[C@H](C)CN([C@@H](C)CO)C(=O)c2cc(NC(=O)c3ccccc3)ccc2O1 | active
CCS(=O)(=O)N1C[C@]2(CCN(CC2)Cc2cccc(c2)OC)c2c(n(c3cc(ccc23)OC)C)[C@@H]1CO | inactive
C[C@@H]1CN([C@@H](C)CO)C(=O)c2cc(NS(=O)(=O)c3cccs3)ccc2O[C@@H](C)CCCCO[C@@H]1CN(C)C(=O)Nc1ccc(C(F)(F)F)cc1 | inactive
COC(=O)C[C@@H]1CC[C@@H]2[C@H](COC[C@H](O)CN2S(=O)(=O)c2ccccc2C)O1 | inactive
C[C@H](CO)N1C[C@H](C)[C@@H](CN(C)Cc2ccccc2)OCCCC[C@H](C)Oc2ccc(NC(=O)NC3CCCCC3)cc2C1=O | inactive
C[C@H]1CCCCO[C@@H](CN(C)Cc2ccccc2)[C@@H](C)CN([C@@H](C)CO)C(=O)c2cc(NC(=O)Cc3ccccc3)ccc2O1 | inactive
CC1(C)SC2C(NC(=O)Cc3ccccc3)C(=O)N2C1C(=O)[O-].[K+] (stereo unspecified) | inactive

SMILES | cytotoxicity call
C[C@@H]1CCCCO[C@@H](CN(C)Cc2ccc3c(c2)OCO3)[C@@H](C)CN([C@H](C)CO)C(=O)c2cc(NC(=O)Nc3ccc4c(c3)OCO4)ccc2O1 | inactive
COc1ccc(CNC(=O)C[C@H]2C[C@@H]3c4cc(NS(=O)(=O)c5ccc(F)cc5)ccc4O[C@@H]3[C@H](CO)O2)cc1 | inactive
NC(=O)COc1ccccc1 | inactive
C[C@@H]1CN([C@@H](C)CO)C(=O)c2cc(NC(=O)NC3CCCCC3)ccc2O[C@@H](C)CCCCO[C@H]1CN(C)Cc1ccncc1 | inactive
C[C@@H]1CN([C@H](C)CO)S(=O)(=O)c2ccc(Br)cc2O[C@H]1CN(C)Cc1cccc(C(=O)O)c1 | inactive
COc1cccc(S(=O)(=O)N[C@@H]2C=C[C@H](CC(=O)NC3CCC3)O[C@H]2CO)c1 | inactive
C[C@H]1CCCCO[C@H](CN(C)C(=O)Nc2ccc3c(c2)OCO3)[C@@H](C)CN([C@@H](C)CO)C(=O)c2cc(NC(=O)Nc3cccc4ccccc34)ccc2O1 | inactive
S=C1NCN(CCc2ccccc2)CN1 | inactive
Cc1ccc(S(=O)(=O)N(C)C[C@H]2OCCCC[C@H](C)Oc3ccc(NC(=O)Nc4cccc5ccccc45)cc3C(=O)N([C@H](C)CO)C[C@@H]2C)cc1 | inactive
c1cc([C@@H]2CNCCN2)[nH]n1 | inactive
C#CC1(OC(C)=O)CCC2C3CCC4=CC(OC(C)=O)CCC4C3CCC21C (stereo unspecified) | active
C[C@@H]1CN([C@H](C)CO)C(=O)Cc2cc(NC(=O)Cc3ccccc3)ccc2O[C@@H]1CN(C)Cc1ccc(C(F)(F)F)cc1 | active
Cc1cc(C(=O)Nc2cccc3c2O[C@H](CN(C)S(=O)(=O)c2c(C)noc2C)[C@H](C)CN([C@H](C)CO)C3=O)n(C)n1 | inactive
C[C@H](CO)N1C[C@H](C)[C@@H](CN(C)C(=O)Nc2ccc(N3CCN(C)CC3)cc2)OCc2cnnn2CCCC1=O | inactive
C[C@H]1CN([C@@H](C)CO)C(=O)Cc2cc(NS(=O)(=O)c3cn(C)cn3)ccc2O[C@H]1CN(C)S(=O)(=O)c1ccc(F)cc1 | inactive
C[C@@H]1CN([C@@H](C)CO)S(=O)(=O)c2ccc(C#Cc3ccc(F)cc3)cc2O[C@H]1CN(C)S(=O)(=O)c1ccc(F)cc1 | inactive
C[C@@H]1CN([C@H](C)CO)C(=O)Cc2cc(NC(=O)CCCCCC(=O)Nc3ccccc3N)ccc2O[C@@H]1CN(C)Cc1ccc(-c2ccccc2)cc1 | active
COc1ccc(C=CC(=O)c2cc(O)ccc2O)cc1 | active
C[C@@H]1CN([C@H](C)CO)C(=O)c2cccc(NC(=O)c3ccc(-c4nccs4)cc3)c2O[C@H]1CN(C)Cc1ccc(C(F)(F)F)cc1 | inactive

Source: the antibiotic and cytotoxicity screens of Wong et al. (2023)
